The values that follow come from PubChem BioAssay (NCI).

Assay in all cases: NCI-60 one-dose screen, 48 h (100 = growth as untreated, 0 = no growth, -100 = all killed)
What all share (conditions): 10 µM unless noted

For experiment [1], the system named is SR leukemia.
The subject of experiment [2] is RPMI-8226 leukemia.
Experiment [3] deals with OVCAR-8 ovarian.
Experiment [4] relates to OVCAR-5 ovarian.
Experiment [5] deals with OVCAR-4 ovarian.
Experiment [6] concerns SK-OV-3 ovarian.
The test system of experiment [7] is IGROV1 ovarian.
For experiment [8], the system named is OVCAR-3 ovarian.
Experiment [9] concerns HS 578T breast.
The test system of experiment [10] is NCI/ADR-RES ovarian.
For experiment [11], the system named is T-47D breast.
The test system of experiment [12] is BT-549 breast.
Experiment [13] concerns SW-620 colon.
For experiment [14], the system named is MCF7 breast.
For experiment [15], the system named is HCT-116 colon.
In experiment [16] the test system is HCC-2998 colon.
The subject of experiment [17] is KM12 colon.
Experiment [18] concerns MDA-MB-435 melanoma.

About 83,000 compounds went through this panel and 20% of them were active in at least one assay; those are over-represented in the sample as a whole.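 Single-concentration screen, 48 h exposure, 96-well plates. Endpoint: percent growth. Below 10 = active.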 Unmarked numbers belong to inactive results. The source made the active and inactive calls.

As to `C/C(=C(\c1ccc(O)cc1)c1ccc(OCCN2CCCCCC2)cc1)c1ccc(Cl)cc1`, the growth in [1] is -24.9% (active); in experiment [2], -2.67% (active); in [3], -73.5% (active); in experiment [4], -56.3% (active); in [5] it was -59.8% (active); in [6] it was -85.5% (active). Also, the growth is -65.1% (active) in experiment [7]; -73.3% (active) in experiment [8]; -46.2% (active) in [9]; -72.7% (active) in experiment [10]; -71.9% (active) in [11]; -71.8% (active) in experiment [12]. The growth in [13] is -2.89% (active); in experiment [14], -81.1% (active); in experiment [15] it was -31.7% (active); in [16], -88.2% (active); in [17], -96.1% (active).
Consider `COc1cc2cc(Oc3ccc(NC(=O)c4cc(C(F)(F)F)cc(C(F)(F)F)c4)cc3)c(C)nc2cc1OCCN1CCOCC1`, for which the growth in [1] is 20.6%; in experiment [2], 24.6%; in experiment [3], 80.1%; in experiment [4], 95.7%; in experiment [5] it was 48.8%; in experiment [6] it was 87.5%. Further, the growth in experiment [7] is 85.6%; in experiment [8] it was 78.9%; in [9], 36.7%; in experiment [10] it was 62.4%; in experiment [11] it was 84.7%; in [12] it was 71.4%. The growth in experiment [13] is 97.2%; in experiment [14], 26.4%; in [15], 11.9%; in experiment [16], 113%; in [17], 73.5%.
In the case of `Clc1ccc2[nH]cc(-c3cncn3CCc3ccc4c(c3)OCO4)c2c1`, the growth in [1] is 62.1%; in [2], 42.5%; in experiment [3], 76%; in [4] it was 76.2%; in experiment [5] it was 33%; in [6], 81%. Also, the growth in [7] was 76.8%; in experiment [8] it was 67.6%; in experiment [9], 69.7%; in experiment [10] it was 78.6%; in experiment [11], 37.8%; in experiment [18] it was 71.3%. For the same compound, the growth in [13] was 79.5%; in experiment [14], 63%; in experiment [15] it was 63.2%; in experiment [16], 89.9%; in experiment [17] it was 74.6%.
For `COc1ccc(OC)c(NC(=O)CCCCCCNC(=O)C(O)(O)C(F)(F)F)c1`, the growth was 12.9% in [1]; 20.9% in experiment [2]; 23.4% in experiment [3]; 26.3% in experiment [4]; 86.7% in [5]; 6.28% (active) in experiment [6]. For the same compound, the growth in [7] was 55.2%; in experiment [8] it was 40.5%; in [9] it was 49.7%; in [11] it was 22.4%; in experiment [12], 76.8%; in experiment [18], 30.1%. The growth in experiment [13] is 6.62% (active); in experiment [14], 36.9%; in experiment [15], 7.1% (active); in experiment [16], 51.5%; in experiment [17] it was 43.5%.
For `O=c1oc2ccc(-c3ccc(F)cc3F)cc2c(=O)n1-c1ccc(Br)cc1F`, the growth was 85.1% in experiment [1]; 31.6% in experiment [2]; 69.5% in experiment [3]; 108% in experiment [4]; 78.7% in experiment [5]; 63.9% in [6]. For the same compound, the growth in experiment [7] was 58.3%; in [9] it was 47.2%; in [10], 75.3%; in experiment [11] it was 5.88% (active); in experiment [12], 30.9%; in experiment [18], 66.9%. Moreover, the growth was 79.3% in [13]; 58.5% in [14]; 57.3% in experiment [15]; 81.5% in experiment [16]; 61.4% in experiment [17].
As for `COc1ccc([C@@H]2C(=O)N(c3cc(OC)c(OC)c(OC)c3)[C@H]2c2ccc(OC)c(O)c2)cc1`, the growth in experiment [1] is 20%; in experiment [2], 13.1%; in experiment [3], 10.6%; in experiment [4], 32.4%; in experiment [5], 58.9%; in [6] it was 30.3%. Also, the growth is 22.5% in experiment [7]; 14.9% in experiment [9]; 13.6% in [10]; 94.9% in experiment [11]; -30.1% (active) in experiment [12]; -15.4% (active) in experiment [18]. In addition, the growth is 24.2% in experiment [13]; 10.6% in experiment [14]; 6.47% (active) in experiment [15]; 17% in experiment [16]; 10.7% in experiment [17].
Consider `Cc1ccc(/C(N)=N/C(N)=N/c2nc3ccccc3s2)cc1`, for which the growth in [1] was 21.1%; in [2], 78.3%; in [3], 78.8%; in experiment [4], 111%; in [5], 105%; in [6] it was 134%. For the same compound, the growth was 67.3% in experiment [7]; 106% in experiment [8]; 112% in experiment [9]; 102% in [12]; 103% in experiment [18]; 107% in experiment [13]. Besides, the growth in experiment [14] is 74%; in experiment [15], 86%; in experiment [16], 104%; in [17], 64.1%.
As to `Cc1cc(Br)ccc1-n1cc(C#N)c(N)c1C(=O)c1ccc(Br)cc1`, the growth in experiment [1] is 89.4%; in [2], 106%; in experiment [3], 106%; in experiment [4], 114%; in [5], 114%; in experiment [6] it was 109%. Besides, the growth in [7] was 110%; in [8] it was 115%; in [9], 106%; in [11], 101%; in experiment [12] it was 89.8%; in [18], 100%. In addition, the growth in experiment [13] is 117%; in experiment [14] it was 95.2%; in experiment [15] it was 88.6%; in experiment [16] it was 110%; in experiment [17], 107%.
